Assay outcomes: PubChem, National Center for Advancing Translational Sciences (NCATS)
Vaccinia mCherry: inhibitors of vaccinia virus infection (mCherry reporter signal). Vaccinia virus mCherry reporter infection, fluorescence. Potency, µM (doses to about 36.5 µM), inactives show at the top dose activity change, negative = inhibition, most hits filed as inhibitors. 310,000 tested, 0.63% active; calls by dose curve; tested in A549 cells; note: potency is the fitted concentration of half-maximal effect; % is set by controls: 0 for no effect and ±100 for the full control effect; nearly all actives have a fitted effect of over 35% in size
Cycloheximide cs: affects cycloheximide protein synthesis inhibition readout, counter-screen; 300,000 tested, 12% active; max response, %; cell reporter, cycloheximide protein synthesis inhibition counterscreen; in the data active = max response mostly above about 13%, no sharp cut-off; inactive = mostly below about 14%; note: read at 38.3 µM for the half of the compounds with a filed dose; 0% is about no effect
VACV Venus inh: vaccinia inhibition (Venus reporter). Vaccinia virus Venus reporter expression, fluorescence. Potency, µM (titrated, usually from 36.5 µM), for the others: at the highest dose activity change, negative = inhibition, most hits filed as inhibitors. 330,000 tested, 0.46% active; calls by dose curve; tested in A549 cells; note: potency is the fitted concentration of half-maximal effect; % is set by controls: 0 for no effect and ±100 for the full control effect; nearly all actives have a fitted effect of over 30% in size
Marburg entry inh: blocks Marburg virus binding to or entry into cells; Potency, µM (doses to about 37.8 µM), inactives show top-dose activity change, negative = inhibition, hits mostly inhibitors; 300,000 tested, 1.8% active; Marburg virus pseudotyped entry inhibition, cell reporter; calls by dose curve; tested in HEK293 cells; note: potency is the fitted concentration of half-maximal effect; % is set by controls: 0 for no effect and ±100 for the full control effect
Shiga inhibitor: Shiga toxin inhibition | Vero cells, Shiga toxin protein synthesis inhibition reporter | inhibition, % at 38.7 µM | 290,000 tested, 9.2% active | AID 2315; in the data active = inhibition mostly above about 28%, no sharp cut-off; inactive = mostly below about 43%; note: 0% is about no effect
LASV entry inh: Lassa virus entry inhibition. Lassa virus pseudotype entry inhibition, cell reporter. 300,000 tested, 1.2% active. Potency, µM (series often up to 37.9 µM), for inactives: at the highest dose activity change, negative = inhibition, actives largely listed as inhibitors; calls by dose curve; tested in HEK293 cells; note: potency is the fitted concentration of half-maximal effect; % is set by controls: 0 for no effect and ±100 for the full control effect; nearly all actives have a fitted effect of over 50% in size
Starred values were filed as active, the others as inactive; i = inactive; ? = inconclusive; . = no result shown; + = active, no number; [ ] = another dose, or the depositor's remark. Shown is part of a subset that was picked to be rich in hits.

SMILES	Vaccinia mCherry	Cycloheximide cs	VACV Venus inh	Marburg entry inh	Shiga inhibitor	LASV entry inh
O=C(N/N=C/c1cccnc1)c1[nH]ncc1Br	-10%	37*	-3%	?	50*	.
CCN(c1ccccc1)S(=O)(=O)c1ccc(Cl)c(NC(=O)COC(=O)c2ccc(O)cc2)c1	-25%	0	-14%	-12%	20	?
COc1ccc(NC(c2ccc(F)cc2)c2nnc(-c3ccccc3Cl)o2)cc1Cl (centres undefined)	-1%	.	0%	-18%[46.1 µM]	.	-25%[46.1 µM]
COC(=O)c1c(NC(=O)c2nc3ccccc3s2)sc2c1CCN(C(C)=O)C2	-5%	-6	-26%	.	-5	.
Cc1ccc(C=Nc2ccccc2C(N)=O)s1	?	13	-29%	?	-3	?
Cc1ccc(NC(=S)N=Nc2c(O)[nH]c3ccccc23)cc1	-29%	22*	-16%	?	53*	?
CCN(CC)CCNCC1C(=O)O[C@@H]2C[C@@]3(C)CCC[C@H](C)C3=C[C@H]12 (some centres undefined)	4.5µM*	5	10µM*	-6%	-12	?
C=CCc1c(C)nc2cc(-c3ccc(C)cc3)[nH]n2c1=O	.	54*	.	.	72*	.
O=C(Nc1ccccn1)c1ccc(Br)s1	i	40*	-10%	-34%	.	?
C=CCNC(=O)c1c(Br)cnn1-c1ccc(C)cc1	-10%	45*	-7%	?	59*	-2%[46.1 µM]
CCCCCCNc1ncnc2c1sc1nc(N3CCOCC3)c3c(c12)CCCC3	-11%	.	-16%	11%[46.1 µM]	.	6%[46.1 µM]
COc1ccccc1[C@@]1(CC(=O)N2CCOCC2)CCO[C@@H](C(C)C)C1	.	.	.	-1%	.	.
Cc1ccc(NC(=O)CSCC(=O)Nc2ccccc2N2CCCCC2)cc1	-29%	.	-29%	?	.	7%
CCc1ccc(Nc2nnc(SCC(=O)N(C)CC(=O)Nc3ccccc3CC)s2)cc1	-14%	28*	-25%	?	26	?
CCCc1cc(C(=O)N(C2CCCCC2)C2CCCCC2)no1	i	-1	-14%	.	-5	.
CC(=O)N1CCN(c2ccc(NC(=O)c3ccc4ccccc4c3)cc2)CC1	-7%	26*	-1%	8%[46.1 µM]	7	?
COc1ccc(N(Cc2ccccc2)S(=O)(=O)c2cccc(C(=O)NCC3CCCO3)c2)cc1 (centres undefined)	-13%	.	-22%	-27%[46.1 µM]	.	3.2µM*
CC(=O)c1ccc(C#CC(C)(C)O)s1	.	13	-13%	1%[46.1 µM]	0	?
Cc1cccn2c(=O)c(C=O)c(Nc3ccccc3)nc12	i	-3	-2%	3%	-1	0%
O=C(C[N+]1(CC#Cc2ccccc2)CCCCC1)c1ccc(Cl)cc1	10µM*	0	?	.	-2	.
CCCCOC(=O)NS(=O)(=O)c1sc(CC(C)C)cc1-c1ccc(Cn2c(CC)nc3c(C)cc(C)nc32)cc1	.	.	.	10µM*	.	9.2µM*
CC(C)CCn1cnc2c(NCc3ccccc3)ncnc21	.	29*	.	?	37	3%
COc1ccc(/C=N/NC(=O)c2ccccc2O)cc1CSc1ccccn1	-13%	9	-15%	6%	82	7%
CCc1ccc(NC(=S)Nc2cc(OC)c(NC(=O)C(C)C)cc2OC)cc1	-2%	23*	1%	15%[46.1 µM]	16	5%
O=C(/C=C/c1cccc([N+](=O)[O-])c1)N1CCOCC1	-8%	-1	4%	?	4	-2%
SMILES	Vaccinia mCherry	Cycloheximide cs	VACV Venus inh	Marburg entry inh	Shiga inhibitor	LASV entry inh
CCN1C(=O)C(CC(=O)Nc2ccc(OC)cc2)N(CCCN2CCN(c3ccc(OC)cc3)CC2)C1=S (centres undefined)	10µM*	7	?	?	11	?
Oc1ccc(Cl)cc1CNc1ccc(Br)cn1	.	45*	.	-3%	111*	?
Cc1ccccc1C(=O)Nc1cccc(NC(=S)NC(=O)c2cccs2)c1	.	-1	-29%	-25%	15	-5%
O=C(Cc1ccc(F)cc1)Nc1ccc(Cl)cn1	i	26*	-12%	-13%	81	9%
O=C(CSc1nnnn1-c1ccccc1)NC(=O)Nc1ccc2c(c1)OCCO2	.	56*	.	?	76*	9%
Cc1ccc(CN(c2ccc(C(=O)Nc3ccc4c(c3)OCO4)cc2)S(C)(=O)=O)cc1	i	12	-18%	19%	17	-39%[14.3 µM]
C=C(Cl)COc1ccc2c(C)cc(=O)oc2c1	-15%	23*	-10%	8%	+	2%
CCc1sc(C(=O)NNC(=O)c2cncc(Br)c2)cc1C	-7%	.	-5%	8%	.	-9%
O=c1c2sc(-c3ccccc3)cc2nc2n1CCCCC2	i	53*	-19%	?	56*	-17%
CNc1nc(-c2ccc3c(c2)CCN3C(=O)c2ccccc2C)cs1	?	34*	-10%	?	64*	?
COc1ccccc1N1CC(C(=O)Nc2nnc(SCc3ccccn3)s2)CC1=O (centres undefined)	-11%	6	2%	?	15	0%
Cc1ccc(-c2nc3ccccc3[nH]2)cc1NC(=O)COc1cccc(C)c1C	3%	.	-14%	?	.	-7%[46.1 µM]
Cc1ccc(C(=O)Nc2nnc(C3CCCCC3)s2)o1	.	21*	.	?	90*	?
O=C(c1ccccc1)c1ccc(N2CCNCC2)cc1	.	34*	.	2%	+	.
COc1ccc(CC(=O)c2ccc(OC)c(OC)c2)cc1	-14%	23*	-7%	-7%	130	0%
O=C(CSc1cccc2cccnc12)Nc1ccccc1F	-6%	16*	-22%	6%[46.1 µM]	22	-10%[46.1 µM]
CCCc1cc(C(=O)NC2CCCC2)no1	4%	41*	-4%	.	86*	.
Cn1c(=O)cc(OCCCC(=O)NCc2ccccn2)c2ccccc21	.	3	.	3%	-12	-8%
ON=C1c2cc(OCCN3CCCCC3)ccc2-c2ccc(OCCN3CCCCC3)cc21	?	10	8.9µM*	3.2µM*	14	?
O=C(N/N=C/c1cc([N+](=O)[O-])ccc1O)c1cccc2cc[nH]c12	.	33*	.	.	31*	.
Cn1c(=O)c2cc(NC(=S)NCc3ccccc3F)ccc2n1Cc1cccc(C(F)(F)F)c1	i	.	-23%	.	.	.
O=C(Nc1sc2c(c1C(=O)O)CCCCC2)c1cccnc1	.	8	.	.	-1	.
CCOc1ccc(-c2csc(NC(=O)C3CCCO3)n2)cc1 (centres undefined)	.	42*	.	?	11*	-32%
Cc1ccc(NC(=O)c2cccc3c(=O)c4c([nH]c23)CCCC4)c(C)c1	-7%	.	-6%	?	.	8%[46.1 µM]
CN(C)c1ccc(CNC(=O)c2ccc(NC(=O)N3CCCCc4ccccc43)cc2)cc1	i	.	-23%	.	.	8%[46.1 µM]
CCN(CC(=O)Nc1ccc(C(C)=O)cc1)CC(=O)Nc1ccccc1C(F)(F)F	2%	-6	3%	1%[46.1 µM]	-3	-6%
Oc1ccc(N=Nc2nc(-c3ccccc3)c(-c3ccccc3)[nH]2)cc1	1%	-4	63%	?	9	?
Cc1ccc2nc(-c3ccccn3)c(NC3CCCC3)n2c1	13µM*	8	-28%	?	2	?
